Only a selection was taken, and hits are over-represented in it overall.
AmpC no deterg: AmpC beta-lactamase inhibition without detergent | P00811 | AmpC nitrocefin hydrolysis, absorbance 480 nm, 0.0001% Triton | Potency, µM (titrated, usually from 57.1 µM), usual class: inhibitors | hit rate 0.52% among 330,000 | AID 485341; active = well fitted curve in the direction sought with a large enough effect; inconclusive = small, poorly fitted or top-dose-only effect, or another doubt; inactive = no such curve, though single readings can be large; an effect the other way counts as inactive or inconclusive; note: nearly all actives have a fitted effect of over 20% in size
Target sequence (P00811 whole entry, looked up): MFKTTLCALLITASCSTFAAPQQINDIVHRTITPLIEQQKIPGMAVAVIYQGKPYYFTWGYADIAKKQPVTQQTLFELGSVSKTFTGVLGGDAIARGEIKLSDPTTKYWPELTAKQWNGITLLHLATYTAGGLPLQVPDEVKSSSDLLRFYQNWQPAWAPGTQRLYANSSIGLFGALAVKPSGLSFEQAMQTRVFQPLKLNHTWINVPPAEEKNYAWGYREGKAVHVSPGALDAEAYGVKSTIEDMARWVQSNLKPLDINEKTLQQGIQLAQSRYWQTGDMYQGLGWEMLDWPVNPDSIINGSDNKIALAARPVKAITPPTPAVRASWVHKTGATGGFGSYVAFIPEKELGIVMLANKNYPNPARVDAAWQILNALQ
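20 mM phosphate pH 7.0 + 0.01% (detergent screen) or 0.0001% Triton X-100; 5.3 nM AmpC reagent; cpd preinc 15 min RT; nitrocefin (800 uM stock) to start; A480 q20 s × 4 min; Activity was normalised to no-enzyme and no-compound control wells.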
Cycloheximide cs: counter-screen for Shiga toxin inhibitors: cycloheximide protein synthesis inhibition; AID 2314; cell reporter, cycloheximide protein synthesis inhibition counterscreen; hit rate 12% among 300,000; max response, %; in the data active = max response mostly above about 13%, no sharp cut-off; inactive = mostly below about 14%; note: read at 38.3 µM for the half of the compounds with a filed dose
AmpC inh detg: AmpC beta-lactamase inhibition with detergent present; P00811; AmpC hydrolysis of nitrocefin, absorbance 480 nm, 0.01% Triton; Potency, µM (highest dose often 114 µM), most hits filed as inhibitors; hit rate 0.041% among 370,000; AID 485294; active = well fitted curve in the direction sought with a large enough effect; inconclusive = small, poorly fitted or top-dose-only effect, or another doubt; inactive = no such curve, though single readings can be large; an effect the other way counts as inactive or inconclusive; note: nearly all actives have a fitted effect of over 25% in size
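AmpC (5.3 nM in the dispensed reagent) in 20 mM phosphate pH 7.0 with 0.01% (detergent screen) or 0.0001% Triton X-100 was preincubated with compounds for 15 min at room temperature. Nitrocefin was then added from an 800 uM solution, and hydrolysis was followed at 480 nm.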
NS1 inh: influenza NS1 inhibition; Potency, µM (doses to about 46.1 µM); hit rate 0.4% among 270,000; note: actives are rising curves; nearly all actives have a fitted effect of over 50% in size
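Recovery from NS1-induced slow growth read by OD600 in budding yeast switched to galactose assay medium (pH 6.0, -URA) at 1:100 dilution. Compound 23 nl per well; the matching strain lacking NS1 serves as control.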
Shiga toxin inh: blocks Shiga toxin action in Vero cells. Vero cells, Shiga toxin protein synthesis inhibition reporter. inhibition, % at 38.7 µM. hit rate 9.2% among 290,000; in the data active = inhibition mostly above about 28%, no sharp cut-off; inactive = mostly below about 43%
Flu NS1 inh: validation of influenza NS1 protein function inhibitors; influenza NS1 function cell assay, 15-point titration; shares compounds with NS1 inh; activity change, negative = inhibition, % at 32.9 µM; 1,400 tested, under 10 active; AID 492980
Flu PR8 replic: influenza NS1 inhibitors: inhibition of influenza A/PR/8/34 replication | shares compounds with NS1 inh | MDCK infected influenza A/PR/8/34, virus titer TCID50; stronger effect = lower value | virus titer (log TCID50), log10 TCID50 at 5 µM | hit rate 30% among 95 | AID 504647; call rule not given here
Large screens that a line does not name were inactive (follow-up assays come after a bar, where shown). Unless noted, calls come from the whole dose curve.

COCC(C)n1c(C)cc(C(=O)CSc2nc(C)c(C)c(C)n2)c1C (stereo unspecified)	NS1 inh inconclusive | Flu NS1 inh inactive
CCC(CC)c1nnc(NC(=O)c2cccc(S(=O)(=O)N3CCc4ccccc43)c2)s1	AmpC inh detg inconclusive, NS1 inh 8.9µM | Flu NS1 inh inactive
COc1ccc(CCNC(=O)CSc2nc(N)c(C#N)c(-c3cccs3)c2C#N)cc1OC	NS1 inh 4.5µM | Flu NS1 inh inactive
Cc1cccc(N2CCN(C(=S)c3ccc(-c4ccccc4[N+](=O)[O-])o3)CC2)c1	none
Cc1cc(-c2nnc3n2N=C(c2ccc(-c4ccccc4)cc2)CS3)n[nH]1	NS1 inh 3.2µM | Flu NS1 inh inconclusive
Cc1c(Cl)cccc1NC(=O)CSc1nncn1-c1ccccn1	NS1 inh inconclusive | Flu NS1 inh inactive | Flu PR8 replic inactive
CCCCCCn1c(COc2ccccc2F)nnc1SCC(=O)c1c(N)n(C)c(=O)n(C)c1=O	NS1 inh inconclusive | Flu NS1 inh inactive
CCOc1ccc(N2C(=O)CC(Sc3nc(C)cc(C)c3C#N)C2=O)cc1 (stereo unspecified)	NS1 inh 13µM | Flu NS1 inh inactive
COc1ccccc1N1CCN(C2CCCN(C(=O)c3cscn3)C2)CC1 (stereo unspecified)	NS1 inh inconclusive | Flu NS1 inh inactive
CN(C)S(=O)(=O)c1ccc2oc(SCC(=O)NCC(F)(F)F)nc2c1	NS1 inh 10µM | Flu NS1 inh inactive
C/C(=N\NC(=O)c1[nH]c2c([N+](=O)[O-])cc(C)cc2c1-c1ccccc1)c1cccnc1	NS1 inh 8.9µM | Flu NS1 inh inactive
C/C(CC(=O)N(C(C)C)C(C)C)=N\NC(=O)COc1ccc(Br)cc1Br	NS1 inh 11µM | Flu NS1 inh inconclusive
Cc1cc(C)c2nc(N3CCN(C)CC3)c(C#N)cc2c1	NS1 inh 6.3µM | Flu NS1 inh inactive
CC1=C(C(=O)N2CCCC(N3CCN(c4ccccc4C)CC3)C2)OCCO1 (stereo unspecified)	NS1 inh 2.5µM | Flu NS1 inh inactive
Cc1csc(CNc2ncnc3ccc(-c4ccc5c(ccn5C)c4)cc23)c1	none (no result: Cycloheximide cs, NS1 inh, Shiga toxin inh)
COc1cc(C(=O)NC(=S)Nc2ccc(N3CCCC3)cc2)cc(OC)c1OC	AmpC inh detg inconclusive, NS1 inh 13µM | Flu NS1 inh inactive
O=S(=O)(N/N=C1/CCCc2ccccc21)c1ccc(Br)cc1	AmpC inh detg inconclusive
Cc1cc(C(=O)N[C@@H](c2ccccc2)[C@]2(C)C[C@H]2[C@@H](C)C(=O)Nc2ccc3ccccc3c2)no1	NS1 inh 11µM | Flu NS1 inh inactive
O=S(=O)(NC1CCN(S(=O)(=O)c2c(F)cccc2F)CC1)c1ccc2c(c1)OCCO2	none (no result: AmpC inh detg, NS1 inh)
O=C(c1ccccc1F)N(Cc1ccc(F)cc1)C1CCS(=O)(=O)C1 (stereo unspecified)	AmpC inh detg inconclusive
COc1ccc(C2CC(c3ccccc3)=NN2C(=O)COC(=O)c2cc(S(=O)(=O)N3CCOCC3)ccc2Cl)cc1 (stereo unspecified)	AmpC inh detg inconclusive, NS1 inh 10µM | Flu NS1 inh inactive
Cc1occc1-c1nnc(SCC(=O)c2c(N)n(Cc3ccccc3)c(=O)n(C)c2=O)n1C	NS1 inh 10µM | Flu NS1 inh inactive
CN(C(=O)COC(=O)c1cc2ccccc2cc1O)C1CCCCC1	none (no result: Cycloheximide cs, NS1 inh, Shiga toxin inh)
O=C(N/N=C/c1ccc(Br)o1)c1cccnc1	AmpC inh detg inconclusive
CCN(CC)c1ccc(N=Cc2c(O)n(Cc3ccco3)c(=O)[nH]c2=O)cc1	none
CC(C)C[C@H](NC(=O)c1nc[nH]c1C(=O)NC(c1ccccc1)c1ccccc1)C(=O)OC(C)(C)C	NS1 inh 10µM | Flu NS1 inh inactive
Cc1ccc2[nH]c(CSc3nnc(COc4ccccc4C)n3C)cc(=O)c2c1	none (no result: AmpC no deterg, Cycloheximide cs, NS1 inh, Shiga toxin inh)
Cc1ccc(C(=O)NC(=S)Nc2cccc(NC(=O)c3ccccc3Cl)c2)cc1[N+](=O)[O-]	AmpC no deterg inconclusive, AmpC inh detg inconclusive, NS1 inh 11µM | Flu NS1 inh inconclusive
O=C(O)CSc1nnc(-c2cc3ccccc3o2)n1-c1ccccc1	AmpC inh detg inconclusive, NS1 inh inconclusive | Flu NS1 inh inactive
COc1cccc2sc(NN)nc12	none (no result: NS1 inh)
Cc1ccc(NC(=O)c2sc3nc(-c4ccncc4)ccc3c2N)cc1	none (no result: AmpC no deterg, Cycloheximide cs, NS1 inh, Shiga toxin inh)
O=C(NCC(c1cccnc1)N1CCN(Cc2ccccc2)CC1)C(=O)Nc1cccc(Cl)c1 (stereo unspecified)	none (no result: AmpC no deterg, Cycloheximide cs, NS1 inh, Shiga toxin inh)
CC(C)C[C@H](NC(=O)c1[nH]cnc1C(=O)N[C@@H](C)C(=O)OCc1ccccc1)C(=O)OC(C)(C)C	NS1 inh 13µM | Flu NS1 inh inactive
NC(=O)C1CCN(C(=O)C23CC4CC(CC(C4)C2)C3)CC1	AmpC inh detg inconclusive, NS1 inh inconclusive | Flu NS1 inh inactive
O=C1CN(c2ccccc2)C(=O)N1	none
O=C(Cc1cc(=O)[nH][nH]1)N/N=C/c1c(Cl)cccc1Cl	AmpC inh detg inconclusive, NS1 inh 10µM | Flu NS1 inh inconclusive
CN(C)c1ccc(/C=N/NC(=O)C(O)(c2ccccc2)c2ccccc2)o1	none
Cc1ccc(C(=O)CCC(=O)NCc2ccccc2)cc1	none
O=C(Nc1ccc(Cl)c(C(F)(F)F)c1)C1CCCN(S(=O)(=O)c2cccc3cccnc23)C1 (stereo unspecified)	none (no result: AmpC no deterg, Cycloheximide cs, NS1 inh, Shiga toxin inh)
NC(=O)Nn1c(CCC(=O)O)ccc1-c1ccc(F)cc1	NS1 inh inconclusive | Flu NS1 inh inactive
c1cc(N2CCCC2)ccc1C(c1nnnn1C1CCCCC1)N1CCOCC1 (stereo unspecified)	AmpC inh detg inconclusive, NS1 inh 11µM | Flu NS1 inh inactive
O=C(Cc1ncc(C(F)(F)F)cc1Cl)NC1CC1	AmpC inh detg inconclusive (no result: NS1 inh)
CC(NS(=O)(=O)c1ccc(Br)cc1)C(=O)Nc1nc2ccccc2[nH]1 (stereo unspecified)	none (no result: Cycloheximide cs, NS1 inh, Shiga toxin inh)
CC(C)CCC[C@@H](C)[C@@H]1CC[C@H]2C3=CC=C4CC(O)CC[C@]4(C)[C@H]3CC[C@@]21C (stereo partly specified)	none (no result: AmpC no deterg, AmpC inh detg, NS1 inh)
CC(C)(C)C1CCc2[nH]c3ccccc3c(=O)c2C1 (stereo unspecified)	none
CCOC(=O)c1oc2ccc(CNC3CCCCC3)c(Cl)c2c1C	none
CC1CCCCC1NC(=O)C1CCCN(S(=O)(=O)c2ccc(-n3cnnn3)cc2)C1 (stereo unspecified)	AmpC inh detg inconclusive
COc1cc(C2C(C#N)=C(N)Oc3c2ccc2ccccc32)ccc1OCC(=O)Nc1cccc(C)c1 (stereo unspecified)	AmpC no deterg inconclusive, NS1 inh 11µM | Flu NS1 inh inactive | Flu PR8 replic inactive
COC(=O)c1[nH]c2ccc(C)cc2c1NS(=O)(=O)c1ccc(F)c(C)c1	NS1 inh 1.8µM | Flu NS1 inh inactive
COCCn1c(C)cc(/C=C2/NC(=O)N(c3ccc(Cl)cc3)C2=O)c1C	Cycloheximide cs 55, NS1 inh inconclusive | Flu NS1 inh inactive
